Shown are actives, neighbours in structure and some others; about 9.3% of the full set was active somewhere.
ELG1 DNA repair = blocks ELG1-dependent DNA repair in HEK293T cells; HEK293T ELG1-luciferase reporter, luminescence, 16 h; DNA damage induced by 5-fluorouridine; AID 504467; Potency, µM (series often up to 46.1 µM), without a hit: at the top dose activity change, negative = inhibition, hits mostly inhibitors; 2.3% of 330,000 active; note: % is set by controls: 0 for no effect and ±100 for the full control effect; nearly all actives have a fitted effect of over 55% in size
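Luminescence from the luciferase reporter, measured 30 min after ONE-Glo reagent at room temperature, was the read-out. Beforehand, 2,000 cells per well were exposed for 16 hr at 37 °C to 5-fluorouridine together with compound or vehicle.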
ELG1 genotoxic = inducers of genotoxicity in HEK293T ELG1-luciferase cells; HEK293T ELG1-luciferase reporter, luminescence, 16 h; Potency, µM (highest dose often 46 µM), without a hit: at the highest dose activity change, positive = activation, usual class: activators; 1.3% of 330,000 active; AID 504466; note: % of control where 0% means no effect; nearly all actives have a fitted effect of over 60% in size
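Screening used a luciferase reporter fused to human ELG1 in HEK293T cells. Luminescence was read on a CCD plate imager after 16 hr exposure and 30 min ONE-Glo incubation.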
SMN2 splice up = SMN2 splice variant enhancement. HEK293 SMN2-luciferase splicing reporter, luminescence, 30-36 h. Potency, µM (series often up to 46.1 µM), for the others: at the top dose activity change, positive = activation, most hits filed as activators. 2.8% of 210,000 active. AID 1458; note: % of control where 0% means no effect; nearly all actives have a fitted effect of over 55% in size
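qHTS luciferase splicing reporter: luminescence rises when SMN2 exon 7 is included in transfected HEK293 cells. Compound exposure lasted 30-36 h at 37C, with 4.5 mM final sodium butyrate as control, followed by a ONE-Glo read.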
NPC1 promoter act = NPC1 promoter activation | Huh7 NPC1 promoter luciferase reporter, 24 h | Potency, µM (doses to about 9.22 µM), without a hit: at the top dose activation, most hits filed as activators | 2.4% of 320,000 active | AID 485313; note: % of control where 0% means no effect; nearly all actives have a fitted effect of over 60% in size
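Compounds in DMSO were transferred onto Huh7 NPC1-luciferase reporter cells pre-incubated 2 h; after 24 h at 37 °C, Amplite reagent was dispensed and luminescence recorded 10 min later.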
FLuc counter = firefly luciferase modulation, counter-screen for miR-21 project | P08659 | 6.9% of 360,000 active | Potency, µM (top dose mostly 57.5 µM), for the others: at the top dose activity change, negative = inhibition, usual class: inhibitors | purified FLuc, Km substrates, luminescence inhibition;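 note: plate controls were vehicle for no effect and reference inhibitor for full effect; nearly all actives have a fitted effect of over 55% in size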
Target sequence (P08659 whole entry, looked up): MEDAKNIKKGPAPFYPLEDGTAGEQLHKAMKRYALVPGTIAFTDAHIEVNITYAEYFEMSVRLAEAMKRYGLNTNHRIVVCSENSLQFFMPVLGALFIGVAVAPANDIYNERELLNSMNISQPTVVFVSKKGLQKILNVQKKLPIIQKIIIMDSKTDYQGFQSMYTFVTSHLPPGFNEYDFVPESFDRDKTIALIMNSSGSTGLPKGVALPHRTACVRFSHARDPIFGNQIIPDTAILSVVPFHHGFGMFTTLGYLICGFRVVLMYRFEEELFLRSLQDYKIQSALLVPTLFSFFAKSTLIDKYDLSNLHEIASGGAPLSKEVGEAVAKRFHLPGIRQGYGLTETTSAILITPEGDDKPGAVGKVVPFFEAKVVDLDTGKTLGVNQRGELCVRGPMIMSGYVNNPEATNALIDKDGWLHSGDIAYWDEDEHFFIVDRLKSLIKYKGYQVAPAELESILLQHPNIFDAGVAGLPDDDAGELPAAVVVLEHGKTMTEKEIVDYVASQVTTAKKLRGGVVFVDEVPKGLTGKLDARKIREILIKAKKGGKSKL
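Biochemical qHTS of compounds, final roughly 60 µM downward over six points, against 10 nM purified firefly luciferase using Km concentrations of substrates (10 uM D-luciferin, 10 uM ATP) in Tris acetate pH 7.5 buffer; luminescence output.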
Rab9 prom act = activators of Rab9 promoter; 2.8% of 320,000 active; Potency, µM (top dose mostly 9.22 µM), for inactives: at the highest dose activation, negative = inhibition, most hits filed as activators; Huh7 Rab9 promoter-luciferase reporter, luminescence, 24 h; AID 485297; note: % of control where 0% means no effect; nearly all actives have a fitted effect of over 60% in size
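Measured in stably transfected Huh7 cells bearing a Rab9 promoter–luciferase construct: 24 h compound treatment at 37 °C, followed by luminescence detection.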
* marks the source's active call; other numbers are inactive results. Calls come from the whole dose curve; as a rule, active = well fitted curve in the direction sought with a large enough effect; inconclusive = small, poorly fitted or top-dose-only effect, or another doubt; inactive = no such curve, though single readings can be large; an effect the other way counts as inactive or inconclusive. Potency is the fitted concentration of half-maximal effect.

Screening CCCCOC(=O)/C(C#N)=C\c1ccc(-c2ccc(Cl)cc2)o1 returned SMN2 splice up -8.2% and FLuc counter inconclusive.
For c1ccc(COc2ccccc2CNc2nn[nH]n2)cc1 the results were ELG1 DNA repair 2.4%, ELG1 genotoxic 3.5%, SMN2 splice up 1.9%, NPC1 promoter act 1.2%, FLuc counter -12.5% and Rab9 prom act -5.8%.
Screening Cc1nn2c(-c3cccnc3)ccnc2c1-c1ccccc1 returned ELG1 DNA repair 12.0%, ELG1 genotoxic 4.2%, SMN2 splice up 17.5%, NPC1 promoter act 22.5%, FLuc counter 10.7µM* and Rab9 prom act 28.8%.
For Cc1ccc(OCC(=O)N2CCCc3ccccc32)cc1 the results were ELG1 DNA repair inconclusive, ELG1 genotoxic 2.2%, SMN2 splice up 1.8%, NPC1 promoter act 9.6%, FLuc counter inconclusive and Rab9 prom act 13.4%.
Screening Cc1cc(C)nc(SCC(=O)Nc2ccc3c(c2)OCO3)n1 returned ELG1 DNA repair -5.8%, ELG1 genotoxic -0.9%, NPC1 promoter act 0.0%, FLuc counter 1.0% and Rab9 prom act -3.2%.
`Cc1ccc(CSc2nccc(-c3c(C)nc4ccccn34)n2)cc1` gave ELG1 DNA repair 14.6µM*, ELG1 genotoxic -16.9%, NPC1 promoter act -2.4%, FLuc counter -0.1% and Rab9 prom act -14.3%.
CC(O)c1nc2ccccc2n1CC(=O)N1CCN(c2ccccc2)CC1 (configuration not stated) was read as ELG1 DNA repair 2.4%, ELG1 genotoxic 0.3%, SMN2 splice up -1.4%, NPC1 promoter act -3.5%, FLuc counter -1.5% and Rab9 prom act 1.2%.
Screening COc1cc2c(cc1NC(=O)CSc1ccccn1)oc1ccccc12 returned ELG1 DNA repair 9.6%, ELG1 genotoxic 14.5%, SMN2 splice up 4.5%, NPC1 promoter act inconclusive, FLuc counter inconclusive and Rab9 prom act inconclusive.
Screening O=C(COC(=O)c1ccc([N+](=O)[O-])o1)NCc1ccc2c(c1)OCO2 returned ELG1 DNA repair 3.6% and ELG1 genotoxic -2.3%.
`CCC(C)c1ccc(O)c(NC(=O)c2ncn[nH]2)c1` (configuration not stated) gave ELG1 DNA repair -3.1%, ELG1 genotoxic 0.0%, SMN2 splice up -13.7%, NPC1 promoter act 5.4%, FLuc counter inconclusive and Rab9 prom act 1.0%.
CCOc1ccc(-c2nc(-c3cccs3)c(CC(=O)O)s2)cc1OC was read as ELG1 DNA repair inconclusive, ELG1 genotoxic inconclusive, SMN2 splice up 15.5%, NPC1 promoter act 17.4%, FLuc counter 3.01µM* and Rab9 prom act inconclusive.
O=C1O/C(=C/c2ccccc2)N=C1c1ccccc1 was read as ELG1 DNA repair 0.6%, ELG1 genotoxic -0.5%, SMN2 splice up 6.8%, NPC1 promoter act -0.7%, FLuc counter 2.69µM* and Rab9 prom act -0.2%.
O=C(COC(=O)c1ccccn1)c1ccc(Br)cc1 was read as ELG1 DNA repair -3.1%, ELG1 genotoxic -0.3%, SMN2 splice up 4.4%, NPC1 promoter act 1.0%, FLuc counter 2.39µM* and Rab9 prom act 2.6%.
For N=c1c2c(n(Cc3ccccc3)c3c1CCC3)CCC2 the results were ELG1 DNA repair 2.91µM*, ELG1 genotoxic -0.6%, SMN2 splice up -38.1%, NPC1 promoter act -25.4%, FLuc counter -3.3% and Rab9 prom act -39.2%.
`Cc1nn(-c2ccccc2)c(N)c1N=Nc1ccc2ccccc2c1` gave ELG1 DNA repair inconclusive, ELG1 genotoxic inconclusive, SMN2 splice up 12.6µM*, NPC1 promoter act inconclusive, FLuc counter 10.7µM* and Rab9 prom act 3.55µM*.

Assay outcomes deposited in PubChem by National Center for Advancing Translational Sciences (NCATS).
